# Columns and labels:
# Test in all cases: DAPPL (digital affinity profiling via proximity ligation, sequencing); 10 mM Tris-HCl pH 7.5, 50 mM NaCl, 1 mM DTT, 4% glycerol, room temperature, 30 min; GST-TFs on glutathione beads, 16-mer random dsDNA library, 0.1% formaldehyde crosslink after washing; high values mean tight binding
# FEV = target: T1, FEV (Homo sapiens, UniProt Q99581 1-238); details: protein: recombinant; tags: N-terminal GST; dsDNA, one strand shown
# T1 sequence: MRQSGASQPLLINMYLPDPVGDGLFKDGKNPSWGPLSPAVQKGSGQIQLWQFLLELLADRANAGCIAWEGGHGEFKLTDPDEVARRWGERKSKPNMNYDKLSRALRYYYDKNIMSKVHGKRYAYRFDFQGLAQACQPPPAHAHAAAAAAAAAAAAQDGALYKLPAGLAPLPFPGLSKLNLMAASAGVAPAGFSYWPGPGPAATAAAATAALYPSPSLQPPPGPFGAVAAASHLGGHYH
# How it was run: (§1)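 Yeast served to express human transcription factors as GST fusions, which were then captured on glutathione beads and labelled with DNA barcodes. Pooled with a tag-only sample, they were incubated with 200 nmole of a 16-mer random double-stranded DNA library for 30 min at room temperature in Tris/NaCl/DTT/glycerol buffer, washed, crosslinked with 0.1% formaldehyde, ligated by proximity, amplified by PCR and sequenced. Dividing each hexamer's read frequency for a factor by its frequency for the tag-only sample gives the binding signal.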
# ETV5 = ETV5 (Homo sapiens, UniProt P41161 1-510); details: protein: recombinant; tags: N-terminal GST; dsDNA, one strand shown
# How it was run: as §1
# HSF1 = HSF1 (Homo sapiens, UniProt Q00613 1-529); details: protein: recombinant; tags: N-terminal GST; chain copies: 3; dsDNA, one strand shown
# How it was run: as §1
# SPIC = target: T2, SPIC (Homo sapiens, UniProt Q8N5J4 1-248); details: protein: recombinant; tags: N-terminal GST; dsDNA, one strand shown
# T2 sequence: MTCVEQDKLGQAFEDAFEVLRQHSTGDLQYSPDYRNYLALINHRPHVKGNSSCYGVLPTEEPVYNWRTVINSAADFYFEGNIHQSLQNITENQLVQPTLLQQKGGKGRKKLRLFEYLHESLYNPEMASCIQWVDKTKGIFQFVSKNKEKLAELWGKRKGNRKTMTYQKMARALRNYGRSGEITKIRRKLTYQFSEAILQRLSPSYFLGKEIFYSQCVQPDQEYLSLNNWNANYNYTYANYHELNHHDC
# How it was run: as §1
# ELF4 = ELF4 (Homo sapiens, UniProt Q99607 1-663); details: protein: recombinant; tags: N-terminal GST; dsDNA, one strand shown
# How it was run: as §1
# ELK4 = target: T3, ELK4 (Homo sapiens, UniProt P28324-2 1-405); details: protein: recombinant; tags: N-terminal GST; dsDNA, one strand shown
# T3 sequence: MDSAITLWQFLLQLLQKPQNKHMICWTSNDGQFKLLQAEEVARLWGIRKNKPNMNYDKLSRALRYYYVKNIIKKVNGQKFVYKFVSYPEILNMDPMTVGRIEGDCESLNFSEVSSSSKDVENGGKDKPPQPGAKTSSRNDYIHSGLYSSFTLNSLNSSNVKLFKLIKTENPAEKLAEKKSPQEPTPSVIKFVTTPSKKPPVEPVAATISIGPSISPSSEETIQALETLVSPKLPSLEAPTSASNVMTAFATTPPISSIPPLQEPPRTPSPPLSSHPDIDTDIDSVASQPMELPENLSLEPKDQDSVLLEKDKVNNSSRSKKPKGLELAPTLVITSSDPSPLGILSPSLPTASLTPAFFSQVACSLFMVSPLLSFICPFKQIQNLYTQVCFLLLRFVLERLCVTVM
# How it was run: as §1
# ETV2 = target: T4, ETV2 (Homo sapiens, UniProt O00321 1-342); details: protein: recombinant; tags: N-terminal GST; dsDNA, one strand shown
# T4 sequence: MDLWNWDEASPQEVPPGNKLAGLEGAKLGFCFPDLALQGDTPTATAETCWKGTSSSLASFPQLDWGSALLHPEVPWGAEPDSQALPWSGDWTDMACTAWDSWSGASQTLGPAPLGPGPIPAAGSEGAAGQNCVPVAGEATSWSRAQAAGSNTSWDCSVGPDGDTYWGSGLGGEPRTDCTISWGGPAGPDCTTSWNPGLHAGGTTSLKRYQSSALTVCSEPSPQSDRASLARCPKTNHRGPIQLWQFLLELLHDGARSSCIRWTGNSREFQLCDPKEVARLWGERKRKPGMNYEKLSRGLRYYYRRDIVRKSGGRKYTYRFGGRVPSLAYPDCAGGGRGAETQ
# How it was run: as §1
# ELF3 = target: T5, ELF3 (Homo sapiens, UniProt P78545 1-371); details: protein: recombinant; tags: N-terminal GST; dsDNA, one strand shown
# T5 sequence: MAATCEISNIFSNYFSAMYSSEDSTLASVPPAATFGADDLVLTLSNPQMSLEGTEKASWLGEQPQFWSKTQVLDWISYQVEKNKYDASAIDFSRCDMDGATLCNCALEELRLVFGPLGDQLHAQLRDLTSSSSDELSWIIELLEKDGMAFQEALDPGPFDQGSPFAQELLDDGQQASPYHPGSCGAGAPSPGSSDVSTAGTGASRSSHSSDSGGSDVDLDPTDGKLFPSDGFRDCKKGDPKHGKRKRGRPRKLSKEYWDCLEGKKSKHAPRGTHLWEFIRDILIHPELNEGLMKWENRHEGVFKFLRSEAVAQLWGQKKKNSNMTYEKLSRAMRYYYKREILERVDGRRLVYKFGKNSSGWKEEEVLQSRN
# How it was run: as §1
# CRX = CRX (Homo sapiens, UniProt O43186 1-299); details: protein: recombinant; tags: N-terminal GST; dsDNA, one strand shown
# How it was run: as §1
# ETV1 = ETV1 (Homo sapiens, UniProt P50549 1-477); details: protein: recombinant; tags: N-terminal GST; dsDNA, one strand shown
# How it was run: as §1
# ERF = target: T6, ERF (Homo sapiens, UniProt P50548 1-548); details: protein: recombinant; tags: N-terminal GST; dsDNA, one strand shown
# T6 sequence: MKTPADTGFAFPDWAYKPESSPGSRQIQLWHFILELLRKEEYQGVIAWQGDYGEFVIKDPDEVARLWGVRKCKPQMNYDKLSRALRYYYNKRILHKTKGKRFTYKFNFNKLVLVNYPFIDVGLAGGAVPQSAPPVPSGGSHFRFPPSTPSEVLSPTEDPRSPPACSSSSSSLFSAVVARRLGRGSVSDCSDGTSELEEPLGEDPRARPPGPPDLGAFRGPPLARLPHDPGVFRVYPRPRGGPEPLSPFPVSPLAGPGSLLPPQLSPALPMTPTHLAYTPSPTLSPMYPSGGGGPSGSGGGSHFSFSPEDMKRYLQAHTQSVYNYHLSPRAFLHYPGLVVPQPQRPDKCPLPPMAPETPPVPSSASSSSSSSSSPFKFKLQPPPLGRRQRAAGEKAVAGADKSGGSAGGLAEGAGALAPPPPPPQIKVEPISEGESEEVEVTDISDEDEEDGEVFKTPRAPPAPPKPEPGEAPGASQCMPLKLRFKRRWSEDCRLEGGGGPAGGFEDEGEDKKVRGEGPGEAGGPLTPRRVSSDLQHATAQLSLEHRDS
# How it was run: as §1
# ETV3L = target: T7, ETV3L (Homo sapiens, UniProt Q6ZN32 1-361); details: protein: recombinant; tags: N-terminal GST; dsDNA, one strand shown
# T7 sequence: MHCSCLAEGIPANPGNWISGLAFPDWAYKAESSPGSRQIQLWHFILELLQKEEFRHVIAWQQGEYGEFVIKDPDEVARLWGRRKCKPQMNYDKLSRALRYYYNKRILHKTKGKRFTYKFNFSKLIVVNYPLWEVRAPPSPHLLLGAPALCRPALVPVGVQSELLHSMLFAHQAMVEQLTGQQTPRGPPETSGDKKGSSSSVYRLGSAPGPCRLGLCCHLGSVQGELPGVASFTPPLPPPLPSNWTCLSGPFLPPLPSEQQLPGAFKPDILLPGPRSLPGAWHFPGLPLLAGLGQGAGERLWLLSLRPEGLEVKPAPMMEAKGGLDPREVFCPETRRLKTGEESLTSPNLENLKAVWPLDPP
# How it was run: as §1
# ETS2 = target: T8, ETS2 (Homo sapiens, UniProt P15036 1-469); details: protein: recombinant; tags: N-terminal GST; dsDNA, one strand shown
# T8 sequence: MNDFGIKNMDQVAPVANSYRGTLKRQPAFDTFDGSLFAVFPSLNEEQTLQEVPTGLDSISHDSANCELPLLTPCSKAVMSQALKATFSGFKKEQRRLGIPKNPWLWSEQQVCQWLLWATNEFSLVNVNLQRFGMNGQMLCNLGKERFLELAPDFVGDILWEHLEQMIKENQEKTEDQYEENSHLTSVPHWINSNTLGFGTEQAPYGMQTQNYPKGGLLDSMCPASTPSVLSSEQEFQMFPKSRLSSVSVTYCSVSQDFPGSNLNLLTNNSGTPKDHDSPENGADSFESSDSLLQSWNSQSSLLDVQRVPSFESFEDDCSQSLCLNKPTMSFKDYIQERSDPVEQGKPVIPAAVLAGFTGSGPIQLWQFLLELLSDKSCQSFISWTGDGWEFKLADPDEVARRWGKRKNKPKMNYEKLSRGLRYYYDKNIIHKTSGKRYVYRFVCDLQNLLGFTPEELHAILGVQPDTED
# How it was run: as §1
# SPDEF = target: T9, SPDEF (Homo sapiens, UniProt O95238 1-335); details: protein: recombinant; tags: N-terminal GST; dsDNA, one strand shown
# T9 sequence: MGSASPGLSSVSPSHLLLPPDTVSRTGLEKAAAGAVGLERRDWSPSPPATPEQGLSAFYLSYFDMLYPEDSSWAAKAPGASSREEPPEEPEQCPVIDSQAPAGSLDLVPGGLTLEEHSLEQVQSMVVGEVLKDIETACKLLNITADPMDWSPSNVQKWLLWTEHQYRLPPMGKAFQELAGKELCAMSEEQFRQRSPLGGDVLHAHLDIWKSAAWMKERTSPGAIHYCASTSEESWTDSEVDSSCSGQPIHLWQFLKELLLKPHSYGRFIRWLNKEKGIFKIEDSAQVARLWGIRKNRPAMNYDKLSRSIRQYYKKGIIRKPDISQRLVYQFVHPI
# How it was run: as §1
# ETV7 = target: T10, ETV7 (Homo sapiens, UniProt Q9Y603 1-341); details: protein: recombinant; tags: N-terminal GST; dsDNA, one strand shown
# T10 sequence: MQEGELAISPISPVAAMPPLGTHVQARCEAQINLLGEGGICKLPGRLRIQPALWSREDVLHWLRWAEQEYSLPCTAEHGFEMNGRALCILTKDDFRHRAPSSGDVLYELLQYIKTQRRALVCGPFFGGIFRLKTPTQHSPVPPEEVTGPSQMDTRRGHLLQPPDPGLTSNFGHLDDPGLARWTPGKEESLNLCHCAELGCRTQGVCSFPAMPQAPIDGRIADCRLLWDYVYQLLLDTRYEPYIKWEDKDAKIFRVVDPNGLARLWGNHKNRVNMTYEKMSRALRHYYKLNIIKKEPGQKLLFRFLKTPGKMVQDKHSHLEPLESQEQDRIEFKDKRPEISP
# How it was run: as §1
# ELF5 = target: T11, ELF5 (Homo sapiens, UniProt Q9UKW6-2 1-255); details: protein: recombinant; tags: N-terminal GST; dsDNA, one strand shown
# T11 sequence: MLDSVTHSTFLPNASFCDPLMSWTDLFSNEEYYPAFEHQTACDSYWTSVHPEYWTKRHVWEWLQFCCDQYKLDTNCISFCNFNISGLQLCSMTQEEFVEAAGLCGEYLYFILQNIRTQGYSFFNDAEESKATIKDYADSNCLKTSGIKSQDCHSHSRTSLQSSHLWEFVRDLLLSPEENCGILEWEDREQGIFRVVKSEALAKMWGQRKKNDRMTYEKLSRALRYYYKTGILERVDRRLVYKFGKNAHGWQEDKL
# How it was run: as §1
# ETV3 = target: T12, ETV3 (Homo sapiens, UniProt P41162-2 1-143); details: protein: recombinant; tags: N-terminal GST; dsDNA, one strand shown
# T12 sequence: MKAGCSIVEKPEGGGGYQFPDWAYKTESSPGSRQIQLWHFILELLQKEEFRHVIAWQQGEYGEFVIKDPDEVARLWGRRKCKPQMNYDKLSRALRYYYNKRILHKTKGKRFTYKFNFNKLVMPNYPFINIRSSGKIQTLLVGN
# How it was run: as §1
# ETV6 = ETV6 (Homo sapiens, UniProt P41212 1-452); details: protein: recombinant; tags: N-terminal GST; dsDNA, one strand shown
# How it was run: as §1
# Sequence of ETV5 (P41161 whole entry): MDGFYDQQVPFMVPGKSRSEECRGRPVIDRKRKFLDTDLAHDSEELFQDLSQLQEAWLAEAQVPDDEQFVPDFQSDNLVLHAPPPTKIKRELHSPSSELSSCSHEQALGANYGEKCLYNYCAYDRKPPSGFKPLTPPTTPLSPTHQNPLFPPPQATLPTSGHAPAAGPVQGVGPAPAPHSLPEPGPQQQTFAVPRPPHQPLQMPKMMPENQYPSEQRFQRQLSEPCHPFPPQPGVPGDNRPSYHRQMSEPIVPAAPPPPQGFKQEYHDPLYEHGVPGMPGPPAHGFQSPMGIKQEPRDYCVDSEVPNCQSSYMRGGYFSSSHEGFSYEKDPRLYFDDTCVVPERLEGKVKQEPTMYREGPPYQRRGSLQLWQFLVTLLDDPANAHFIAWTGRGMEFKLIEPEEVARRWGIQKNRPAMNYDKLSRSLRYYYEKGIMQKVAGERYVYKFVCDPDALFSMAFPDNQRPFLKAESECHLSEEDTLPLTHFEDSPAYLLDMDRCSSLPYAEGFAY
# Sequence of CRX (O43186 whole entry): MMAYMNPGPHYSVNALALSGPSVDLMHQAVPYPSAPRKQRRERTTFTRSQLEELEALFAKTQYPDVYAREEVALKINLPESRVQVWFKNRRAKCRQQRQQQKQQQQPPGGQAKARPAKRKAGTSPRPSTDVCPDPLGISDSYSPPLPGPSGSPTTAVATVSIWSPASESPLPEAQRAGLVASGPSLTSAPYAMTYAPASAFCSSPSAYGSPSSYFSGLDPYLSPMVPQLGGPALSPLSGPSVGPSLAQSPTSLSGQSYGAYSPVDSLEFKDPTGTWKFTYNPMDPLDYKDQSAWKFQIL
# Sequence of HSF1 (Q00613 whole entry): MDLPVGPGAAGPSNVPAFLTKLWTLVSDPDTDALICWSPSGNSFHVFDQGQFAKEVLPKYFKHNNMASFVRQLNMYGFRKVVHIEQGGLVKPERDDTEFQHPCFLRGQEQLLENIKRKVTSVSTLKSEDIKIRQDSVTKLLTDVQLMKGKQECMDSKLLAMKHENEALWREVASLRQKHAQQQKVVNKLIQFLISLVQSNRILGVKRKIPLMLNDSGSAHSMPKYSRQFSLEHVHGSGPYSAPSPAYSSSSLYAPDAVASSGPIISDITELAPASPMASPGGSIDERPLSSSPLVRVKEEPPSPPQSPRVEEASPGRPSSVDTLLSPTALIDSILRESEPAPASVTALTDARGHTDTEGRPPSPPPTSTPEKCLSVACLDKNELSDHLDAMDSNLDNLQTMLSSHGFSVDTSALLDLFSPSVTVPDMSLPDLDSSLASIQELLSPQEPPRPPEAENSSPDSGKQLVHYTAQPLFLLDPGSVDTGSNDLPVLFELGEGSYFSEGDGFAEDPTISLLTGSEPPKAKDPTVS
# Sequence of ELF4 (Q99607 whole entry): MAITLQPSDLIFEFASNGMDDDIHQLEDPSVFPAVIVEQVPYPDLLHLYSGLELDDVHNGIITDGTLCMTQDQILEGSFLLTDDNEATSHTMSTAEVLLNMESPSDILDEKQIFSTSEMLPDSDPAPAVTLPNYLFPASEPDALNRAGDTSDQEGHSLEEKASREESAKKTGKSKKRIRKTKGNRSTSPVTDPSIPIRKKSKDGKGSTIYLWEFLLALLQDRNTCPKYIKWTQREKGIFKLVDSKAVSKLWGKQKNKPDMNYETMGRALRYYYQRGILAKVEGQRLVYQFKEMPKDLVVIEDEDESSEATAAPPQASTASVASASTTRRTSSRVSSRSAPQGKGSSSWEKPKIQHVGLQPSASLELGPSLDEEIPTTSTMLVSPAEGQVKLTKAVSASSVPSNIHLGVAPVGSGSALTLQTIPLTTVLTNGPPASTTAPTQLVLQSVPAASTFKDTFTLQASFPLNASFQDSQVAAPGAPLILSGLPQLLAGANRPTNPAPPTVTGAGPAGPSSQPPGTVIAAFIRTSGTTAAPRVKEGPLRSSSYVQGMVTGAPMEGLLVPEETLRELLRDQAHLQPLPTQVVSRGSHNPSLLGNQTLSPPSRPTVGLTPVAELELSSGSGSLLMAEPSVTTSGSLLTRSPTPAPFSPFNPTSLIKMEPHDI
# Sequence of ETV6 (P41212 whole entry): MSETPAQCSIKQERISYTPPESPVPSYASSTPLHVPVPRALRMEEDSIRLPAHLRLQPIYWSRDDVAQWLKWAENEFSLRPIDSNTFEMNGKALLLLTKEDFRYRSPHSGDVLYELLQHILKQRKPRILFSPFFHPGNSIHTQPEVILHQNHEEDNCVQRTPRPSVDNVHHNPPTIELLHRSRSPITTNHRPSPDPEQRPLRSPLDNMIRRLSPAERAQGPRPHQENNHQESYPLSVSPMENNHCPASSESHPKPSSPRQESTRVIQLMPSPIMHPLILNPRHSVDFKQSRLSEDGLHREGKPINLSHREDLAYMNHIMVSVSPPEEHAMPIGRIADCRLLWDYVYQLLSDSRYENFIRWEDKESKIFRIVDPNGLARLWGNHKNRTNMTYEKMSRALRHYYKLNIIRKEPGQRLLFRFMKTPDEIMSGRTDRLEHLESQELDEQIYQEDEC
# Sequence of ETV1 (P50549 whole entry): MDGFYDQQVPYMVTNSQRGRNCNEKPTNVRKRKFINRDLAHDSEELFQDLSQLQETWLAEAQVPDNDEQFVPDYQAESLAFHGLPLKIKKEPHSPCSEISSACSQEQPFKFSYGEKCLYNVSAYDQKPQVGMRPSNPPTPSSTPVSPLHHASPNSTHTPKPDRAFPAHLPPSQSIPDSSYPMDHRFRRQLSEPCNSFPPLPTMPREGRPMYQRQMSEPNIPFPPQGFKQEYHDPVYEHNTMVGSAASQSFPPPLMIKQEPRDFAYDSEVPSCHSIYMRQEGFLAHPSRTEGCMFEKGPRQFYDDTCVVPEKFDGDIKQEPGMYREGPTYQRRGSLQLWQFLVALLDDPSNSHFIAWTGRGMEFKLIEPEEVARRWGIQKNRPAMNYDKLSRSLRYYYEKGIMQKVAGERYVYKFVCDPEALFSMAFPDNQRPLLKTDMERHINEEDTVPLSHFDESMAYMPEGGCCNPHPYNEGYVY
sequence,measurement,setting,value
TCCCGT,binding signal,FEV,"1.3 fold enrichment (6-mer frequency, TF over GST control)"
same,binding signal,ETV5,"1.38 fold enrichment (6-mer frequency, TF over GST control)"
same,binding signal,HSF1,"1.35 fold enrichment (6-mer frequency, TF over GST control)"
same,binding signal,SPIC,"1.28 fold enrichment (6-mer frequency, TF over GST control)"
same,binding signal,ELF4,"1.23 fold enrichment (6-mer frequency, TF over GST control)"
same,binding signal,ELK4,"1.41 fold enrichment (6-mer frequency, TF over GST control)"
same,binding signal,ETV2,"1.29 fold enrichment (6-mer frequency, TF over GST control)"
same,binding signal,ELF3,"1.37 fold enrichment (6-mer frequency, TF over GST control)"
same,binding signal,CRX,"1.18 fold enrichment (6-mer frequency, TF over GST control)"
same,binding signal,ETV1,"1.3 fold enrichment (6-mer frequency, TF over GST control)"
same,binding signal,ERF,"1.4 fold enrichment (6-mer frequency, TF over GST control)"
same,binding signal,ETV3L,"1.29 fold enrichment (6-mer frequency, TF over GST control)"
same,binding signal,ETS2,"1.34 fold enrichment (6-mer frequency, TF over GST control)"
same,binding signal,SPDEF,"1.44 fold enrichment (6-mer frequency, TF over GST control)"
same,binding signal,ETV7,"1.32 fold enrichment (6-mer frequency, TF over GST control)"
same,binding signal,ELF5,"1.6 fold enrichment (6-mer frequency, TF over GST control)"
same,binding signal,ETV3,"1.27 fold enrichment (6-mer frequency, TF over GST control)"
same,binding signal,ETV6,"1.3 fold enrichment (6-mer frequency, TF over GST control)"

# — PMC7862700, “An all-to-all approach to the identification of sequence-specific readers for epigenetic DNA modifications on cytosine”
